Inconclusive results are not listed. The source made the active and inactive calls. The calls were made as follows: active = hit-call score of the fitted dose curve at least 0.9, where 1 is the maximum; inconclusive = response in the unintended direction; inactive = score below 0.9.
Experiments:
[1] = target: human Peroxisome Proliferator-activated Receptor alpha (PPARa), PPARA (gene 5465) (UniProt Q07869); assay: ATG_PPARa_TRANS: Attagene TRANS-FACTORIAL HepG2 Assay for human Peroxisome Proliferator-activated Receptor alpha (PPARa) (AID 2283001);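 as to AC50: potency for gain of reporter signal over DMSO so agonist or activator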
Chain of human Peroxisome Proliferator-activated Receptor alpha (PPARa), PPARA (gene 5465) (Q07869 whole entry, looked up, the tested form may be a part): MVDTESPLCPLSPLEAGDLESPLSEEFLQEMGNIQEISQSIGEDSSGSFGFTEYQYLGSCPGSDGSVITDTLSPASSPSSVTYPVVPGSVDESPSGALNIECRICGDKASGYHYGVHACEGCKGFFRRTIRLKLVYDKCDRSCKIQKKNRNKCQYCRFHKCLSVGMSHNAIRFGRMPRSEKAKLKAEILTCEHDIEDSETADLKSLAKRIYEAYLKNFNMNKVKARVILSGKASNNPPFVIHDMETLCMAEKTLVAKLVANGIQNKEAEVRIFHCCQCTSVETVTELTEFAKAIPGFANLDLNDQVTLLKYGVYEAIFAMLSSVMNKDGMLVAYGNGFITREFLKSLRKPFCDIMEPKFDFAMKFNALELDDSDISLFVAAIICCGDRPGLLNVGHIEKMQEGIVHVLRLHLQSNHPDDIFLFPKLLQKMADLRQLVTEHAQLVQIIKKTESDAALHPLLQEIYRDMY
Summary of the method: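 Transient HepG2 transfection, GAL4-UAS reporters, NR-Gal4 chimeras; 24 h compound exposure. Readout: reporter transcripts by RT-PCR, 6-FAM primer extension, HpaI digest, capillary electrophoresis. Positive direction vs DMSO baseline.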

[2] = target: human Retinoic Acid Receptor beta (RARb), RARB (gene 5915) (UniProt P10826); assay: ATG_RARb_TRANS: Attagene TRANS-FACTORIAL HepG2 Assay for human Retinoic Acid Receptor beta (AID 2283004)
Chain of human Retinoic Acid Receptor beta (RARb), RARB (gene 5915) (P10826 whole entry, looked up, the tested form may be a part): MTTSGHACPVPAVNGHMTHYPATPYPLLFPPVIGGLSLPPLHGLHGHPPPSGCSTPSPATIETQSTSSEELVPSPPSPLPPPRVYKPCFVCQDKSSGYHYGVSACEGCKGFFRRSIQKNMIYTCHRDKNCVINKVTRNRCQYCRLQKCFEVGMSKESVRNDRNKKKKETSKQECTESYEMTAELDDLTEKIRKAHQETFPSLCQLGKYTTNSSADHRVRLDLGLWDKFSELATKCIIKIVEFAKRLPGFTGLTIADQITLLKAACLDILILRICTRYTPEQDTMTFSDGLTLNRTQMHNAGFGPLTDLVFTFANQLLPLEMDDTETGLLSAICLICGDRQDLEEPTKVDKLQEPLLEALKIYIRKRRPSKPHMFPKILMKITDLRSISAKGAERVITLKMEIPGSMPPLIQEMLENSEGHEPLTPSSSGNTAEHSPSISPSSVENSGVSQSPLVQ
Summary of the method: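 HepG2, transient MRTU transfection, NR–Gal4 chimera, 24 h treatment; RT-PCR plus CE fluorescence detection of reporter mRNA; gain of signal vs DMSO.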

[3] = target: Retinoic acid receptor alpha (Homo sapiens) (UniProt P10276); assay: ATG_RARa_TRANS: Attagene TRANS-FACTORIAL HepG2 Assay for human Retinoic Acid Receptor alpha (RARa) (AID 2283005)
Chain of Retinoic acid receptor alpha (Homo sapiens) (P10276 whole entry, looked up, the tested form may be a part): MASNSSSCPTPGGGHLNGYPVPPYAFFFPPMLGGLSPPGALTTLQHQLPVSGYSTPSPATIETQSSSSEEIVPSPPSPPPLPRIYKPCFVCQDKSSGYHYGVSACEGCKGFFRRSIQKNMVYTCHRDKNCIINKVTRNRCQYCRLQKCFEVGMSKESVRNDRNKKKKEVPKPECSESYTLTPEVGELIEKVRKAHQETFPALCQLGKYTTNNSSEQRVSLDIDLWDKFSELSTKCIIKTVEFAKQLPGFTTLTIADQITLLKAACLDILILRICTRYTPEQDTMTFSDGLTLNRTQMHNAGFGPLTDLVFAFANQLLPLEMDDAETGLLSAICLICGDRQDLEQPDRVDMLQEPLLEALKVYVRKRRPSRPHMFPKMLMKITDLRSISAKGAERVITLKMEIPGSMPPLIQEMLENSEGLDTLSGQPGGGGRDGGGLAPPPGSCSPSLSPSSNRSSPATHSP
Summary of the method: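 HepG2 transiently transfected with multiplex GAL4-UAS reporter units including a human RARa–GAL4 chimera; 24 h compound exposure. Reporter mRNA quantified by RT-PCR, 6-FAM labeling and capillary electrophoresis; gain of signal versus DMSO.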

[4] = target: human Retinoid X Receptor beta (RXRb), RXRB (gene 6257) (UniProt P28702); assay: ATG_RXRb_TRANS: Attagene TRANS-FACTORIAL HepG2 Assay for human Retinoid X Receptor beta (RXRb) (AID 2283013)
Chain of human Retinoid X Receptor beta (RXRb), RXRB (gene 6257) (P28702 whole entry, looked up, the tested form may be a part): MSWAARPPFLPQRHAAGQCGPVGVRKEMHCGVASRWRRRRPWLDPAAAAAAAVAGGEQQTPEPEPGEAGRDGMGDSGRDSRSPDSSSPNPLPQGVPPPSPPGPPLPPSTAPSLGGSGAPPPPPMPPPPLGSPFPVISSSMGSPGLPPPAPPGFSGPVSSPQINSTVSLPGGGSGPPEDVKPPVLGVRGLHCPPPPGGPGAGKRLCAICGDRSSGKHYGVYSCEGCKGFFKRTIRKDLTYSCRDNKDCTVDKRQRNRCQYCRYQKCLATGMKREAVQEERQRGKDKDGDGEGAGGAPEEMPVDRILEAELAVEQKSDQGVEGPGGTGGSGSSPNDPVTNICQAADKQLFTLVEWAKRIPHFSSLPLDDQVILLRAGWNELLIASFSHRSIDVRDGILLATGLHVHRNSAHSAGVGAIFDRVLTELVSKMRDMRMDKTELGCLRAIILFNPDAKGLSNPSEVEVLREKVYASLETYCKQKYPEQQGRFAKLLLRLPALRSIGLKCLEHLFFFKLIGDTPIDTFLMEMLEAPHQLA
Summary of the method: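 Read-out: reporter mRNA induction via RT-PCR plus capillary electrophoresis fluorescence, analysed as signal increase relative to DMSO. Cells were human HepG2, transiently transfected with GAL4-UAS reporter constructs and chimeric receptor-Gal4 fusions, dosed for 24 h.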

[5] = target: Peroxisome proliferator-activated receptor gamma (Homo sapiens) (UniProt P37231); assay: ATG_PPARg_TRANS: Attagene TRANS-FACTORIAL HepG2 Assay for human Peroxisome Proliferator-activated Receptor-gamma (PPARg) (AID 2283007)
Chain of Peroxisome proliferator-activated receptor gamma (Homo sapiens) (P37231 whole entry, looked up, the tested form may be a part): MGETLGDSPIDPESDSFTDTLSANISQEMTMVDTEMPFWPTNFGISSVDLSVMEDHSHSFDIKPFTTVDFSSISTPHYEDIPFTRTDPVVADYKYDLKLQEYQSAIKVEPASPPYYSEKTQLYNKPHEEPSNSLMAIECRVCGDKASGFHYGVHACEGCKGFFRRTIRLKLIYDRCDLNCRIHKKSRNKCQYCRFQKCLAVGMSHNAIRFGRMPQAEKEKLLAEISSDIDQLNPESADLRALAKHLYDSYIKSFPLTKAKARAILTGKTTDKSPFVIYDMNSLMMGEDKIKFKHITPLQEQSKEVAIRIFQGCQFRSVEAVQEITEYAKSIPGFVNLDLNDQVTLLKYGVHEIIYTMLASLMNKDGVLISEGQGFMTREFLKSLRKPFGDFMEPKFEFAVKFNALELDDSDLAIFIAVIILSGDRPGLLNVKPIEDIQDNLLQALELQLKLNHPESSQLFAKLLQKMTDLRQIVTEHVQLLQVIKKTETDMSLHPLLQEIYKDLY
Summary of the method: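 Transient transfection of HepG2 with GAL4-UAS-driven reporter units; chemical dosing 24 h; total RNA → oligo(dT) RT → PCR with reporter primers → 6-FAM primer extension → HpaI digest 2 h 37 C → capillary electrophoresis. Positive direction vs DMSO.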

[6] = target: Nuclear receptor subfamily 1 group I member 2 (Homo sapiens) (UniProt O75469); assay: ATG_PXR_TRANS: Attagene TRANS-FACTORIAL HepG2 Assay for human Pregnane X Receptor (PXR) (AID 2283008)
Chain of Nuclear receptor subfamily 1 group I member 2 (Homo sapiens) (O75469 whole entry, looked up, the tested form may be a part): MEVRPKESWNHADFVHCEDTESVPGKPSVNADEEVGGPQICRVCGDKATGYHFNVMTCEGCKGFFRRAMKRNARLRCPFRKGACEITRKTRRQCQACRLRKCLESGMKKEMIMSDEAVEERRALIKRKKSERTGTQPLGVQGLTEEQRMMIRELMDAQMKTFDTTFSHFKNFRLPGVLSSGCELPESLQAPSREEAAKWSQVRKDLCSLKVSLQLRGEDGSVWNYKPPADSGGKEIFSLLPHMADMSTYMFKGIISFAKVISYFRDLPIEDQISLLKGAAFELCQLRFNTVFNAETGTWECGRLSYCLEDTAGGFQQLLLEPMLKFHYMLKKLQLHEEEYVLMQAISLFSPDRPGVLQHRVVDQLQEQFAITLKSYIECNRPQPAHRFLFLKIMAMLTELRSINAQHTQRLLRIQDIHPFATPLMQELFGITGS
Summary of the method: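 HepG2 transfected (FuGene 6) with GAL4-UAS reporter units + PXR-Gal4 chimera; dosed 24 h. Total RNA → oligo(dT) RT → PCR → 6-FAM primer extension → HpaI cut → CE. Gain-of-signal vs DMSO.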

[7] = target: human RAR-related Orphan Receptor gamma (RORg), RORC (gene 6097) (UniProt P51449); assay: ATG_RORg_TRANS: Attagene TRANS-FACTORIAL HepG2 Assay for human RAR-related Orphan Receptor gamma (RORg) (AID 2283011)
Chain of human RAR-related Orphan Receptor gamma (RORg), RORC (gene 6097) (P51449 whole entry, looked up, the tested form may be a part): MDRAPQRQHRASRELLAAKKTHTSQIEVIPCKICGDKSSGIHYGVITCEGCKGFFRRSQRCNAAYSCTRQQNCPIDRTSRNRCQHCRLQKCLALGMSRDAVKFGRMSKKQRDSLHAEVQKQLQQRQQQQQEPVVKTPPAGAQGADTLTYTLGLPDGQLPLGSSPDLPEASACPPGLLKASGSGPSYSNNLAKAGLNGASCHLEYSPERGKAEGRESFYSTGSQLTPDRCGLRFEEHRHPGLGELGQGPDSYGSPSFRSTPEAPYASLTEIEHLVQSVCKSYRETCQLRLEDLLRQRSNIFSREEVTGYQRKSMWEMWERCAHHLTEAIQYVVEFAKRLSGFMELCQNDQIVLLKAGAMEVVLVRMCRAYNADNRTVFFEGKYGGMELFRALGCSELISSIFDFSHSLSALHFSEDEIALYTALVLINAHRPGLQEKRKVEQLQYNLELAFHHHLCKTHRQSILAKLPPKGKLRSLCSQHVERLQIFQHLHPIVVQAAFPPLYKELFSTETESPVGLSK
Summary of the method: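 Activity is scored as increase in GAL4-UAS reporter mRNA over DMSO, detected by fluorescent RT-PCR and capillary electrophoresis in HepG2 cells transiently expressing a RORg-Gal4 chimera, 24 h after dosing.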

[8] = target: human Thyroid Receptor alpha (THRa1), THRA (gene 7067) (UniProt P10827); assay: ATG_THRa1_TRANS: Attagene TRANS-FACTORIAL HepG2 Assay for human Thyroid Receptor alpha (THRa1) (AID 2283014)
Chain of human Thyroid Receptor alpha (THRa1), THRA (gene 7067) (P10827 whole entry, looked up, the tested form may be a part): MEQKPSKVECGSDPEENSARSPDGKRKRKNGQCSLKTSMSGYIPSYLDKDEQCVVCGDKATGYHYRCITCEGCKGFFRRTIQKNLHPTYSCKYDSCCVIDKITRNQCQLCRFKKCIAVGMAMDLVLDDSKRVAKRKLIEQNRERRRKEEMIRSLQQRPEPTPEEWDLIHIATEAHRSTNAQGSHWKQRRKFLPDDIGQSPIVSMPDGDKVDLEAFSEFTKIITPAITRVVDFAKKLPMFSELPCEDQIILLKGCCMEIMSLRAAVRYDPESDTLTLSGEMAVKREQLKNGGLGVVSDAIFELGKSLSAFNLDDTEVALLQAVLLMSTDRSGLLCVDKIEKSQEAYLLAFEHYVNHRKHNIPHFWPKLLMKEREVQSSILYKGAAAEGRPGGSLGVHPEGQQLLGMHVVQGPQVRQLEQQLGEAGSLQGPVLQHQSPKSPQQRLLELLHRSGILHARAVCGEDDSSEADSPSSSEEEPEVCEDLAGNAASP
Summary of the method: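 First, HepG2 cells receive multiple GAL4-UAS reporter units and the chimeric receptor. They are then dosed for 24 h, after which RNA is reverse-transcribed, amplified, labelled, HpaI-cut and sized by capillary electrophoresis; gain relative to DMSO is scored.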

| Compound | AC50 [1] | outcome [2] | outcome [3] | outcome [4] | outcome [1] | outcome [5] | outcome [6] | outcome [7] | outcome [8] |
| --- | --- | --- | --- | --- | --- | --- | --- | --- | --- |
| CCCCCCCCCCCCCCCC(=O)O | 26.5 µM (active) | inactive | inactive | inactive | – | – | – | – | – |
| CCCCCC(=O)OCCc1ccccc1 | – | – | – | inactive | inactive | inactive | inactive | inactive | inactive |
| CCc1ccc(C=O)cc1 | – | – | – | inactive | inactive | inactive | inactive | – | – |
